HCV inh = HCV inhibition; Huh7.5.1 HCVcc-Cre infection, luciferase reporter, 44 h; Potency, µM (top dose mostly 41.8 µM), without a hit: at the top dose activity change, negative = inhibition, most hits filed as inhibitors; 340,000 compounds, 3.4% hits; AID 651820; further: potency means the concentration at half of the fitted maximal effect
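Whole-lifecycle infectious HCVcc-Cre system; cells 1,000/well, compound then virus (~0.5 moi) added 4 h after plating, 44 h culture. Luciferase read 15 sec following 15 min substrate incubation, room temp.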
FMDV inh = antivirals against foot and mouth disease virus | 410,000 compounds, 1.2% hits | FMDV antiviral cell-based qHTS | Potency, µM (top dose mostly 57.9 µM), for inactives: top-dose activity change, negative = inhibition, most hits filed as inhibitors; calls by dose curve; tested in HEK293T cells; further: read-out not given here; potency means the concentration at half of the fitted maximal effect; nearly all actives have a fitted effect of over 45% in size
MARV entry inh = Marburg virus entry inhibition | Potency, µM (highest dose often 37.8 µM), without a hit: at the top dose activity change, negative = inhibition, hits mostly inhibitors | 300,000 compounds, 1.8% hits | Marburg virus pseudotyped entry inhibition, cell reporter | AID 540276; calls by dose curve; tested in HEK293 cells; further: potency means the concentration at half of the fitted maximal effect
FBPA Giardia inh = Giardia lamblia aldolase inhibition | Potency, µM (top dose mostly 59.6 µM), for the others: top-dose activity, negative = inhibition, hits mostly inhibitors | 290,000 compounds, 0.71% hits | purified Giardia FBPA | AID 2451 | A8B2U2; further: potency means the concentration at half of the fitted maximal effect; nearly all actives have a fitted effect of over 55% in size
Target sequence (A8B2U2 whole entry, looked up): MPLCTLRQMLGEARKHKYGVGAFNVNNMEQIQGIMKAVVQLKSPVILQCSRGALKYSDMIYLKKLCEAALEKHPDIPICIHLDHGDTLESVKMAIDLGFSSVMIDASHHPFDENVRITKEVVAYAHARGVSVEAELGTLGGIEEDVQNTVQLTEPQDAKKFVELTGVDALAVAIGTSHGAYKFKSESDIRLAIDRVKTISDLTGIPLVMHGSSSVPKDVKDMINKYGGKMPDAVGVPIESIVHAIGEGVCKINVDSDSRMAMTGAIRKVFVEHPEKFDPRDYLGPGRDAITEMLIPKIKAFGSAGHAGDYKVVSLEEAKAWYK
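Giardia FBPA (40 nM reagent) was preincubated 10 min at RT with compound (up to 57.5 uM final), then substrate plus GAPDH/TPI/NAD/arsenate coupling system with diaphorase/resazurin was added; resorufin fluorescence (525/598 nm) was read after 20 min.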
HCMV antiviral = inhibitors of human cytomegalovirus; HFF cells, HCMV-luciferase reporter, 72 h; hits give low values; activity change, negative = inhibition, % at 57.5 µM; 410,000 compounds, 4.5% hits; AID 1259415; in the data active means activity change below about -60%; inconclusive means no clear call, values can overlap the other calls; inactive means above about -39%
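HFF cells seeded 16 h at 37C, treated with compounds, infected with luciferase-reporter HCMV at MOI 1 PFU/cell; luciferase read at 72 h post infection, normalized to buffer-only and Salinomycin controls.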
Lassa entry inh = blocks Lassa virus binding to or entry into cells | Lassa virus pseudotype entry inhibition, cell reporter | AID 540256 | Potency, µM (top dose mostly 37.9 µM), inactives show top-dose activity change, negative = inhibition, hits mostly inhibitors | 300,000 compounds, 1.2% hits; calls by dose curve; tested in HEK293 cells; further: potency means the concentration at half of the fitted maximal effect; nearly all actives have a fitted effect of over 50% in size
An asterisk follows results filed as active; ? = inconclusive; / = no result shown; [ ] = remark or other dose. Only some compounds are listed: those with a hit (about 8.3% of all), similar ones and a draw of the others. Unless noted, the call rests on the fitted dose curve; in most records, active means well fitted curve in the direction sought with a large enough effect; inconclusive means small, poorly fitted or top-dose-only effect, or another doubt; inactive means no such curve, though single readings can be large; an effect the other way counts as inactive or inconclusive. On the % scale 0 is the no-effect control and ±100 the full control effect.

SMILES	HCV inh	FMDV inh	MARV entry inh	FBPA Giardia inh	HCMV antiviral	Lassa entry inh
NCCOc1ccc(C2CCCCC2)cc1	-10.5%	5.9%	?	7.0%	6.9	1.9%
COc1ccc2oc(=O)c(-c3csc(-c4ccc(Br)cc4)n3)cc2c1	/	-5.7%	/	/	24.1	14.1%[46.1 µM]
CCOC(=O)/C(O)=C(\C#N)c1nc2ccccc2[nH]1	9.0%	?	-7.8%[46.1 µM]	-19.4%	-64.0*	-1.8%[46.1 µM]
O=C1COCc2cc(-c3cccnc3)ccc2N1Cc1ccc2c(c1)OCO2	/	/	/	/	-10.0	/
Cc1ccc(-c2nc(N/N=C/c3ccncc3)c3ccccc3n2)cc1	-22.9%	1µM*	2.91µM*	16.9%	99.6	?
Cc1cccc(Cl)c1N=CN1c2ccccc2-n2cccc2C1CCc1ccccc1 (stereo unspecified)	/	/	/	/	8.1	/
Cc1cc2occ(CC(=O)NCc3cccs3)c2cc1C(C)C	-23.4%	-16.4%	?	4.3%	22.9	-13.0%
CCOC(=O)[C@]12Cc3cc(OC)c(OC)cc3[C@H]1N(Cc1ccccc1)C(=O)c1ccccc12	?	-3.3%	/	/	62.6	/
Cc1ccccc1OCC(=O)Nc1ccc2nc(SCC(=O)N3CCCC3)sc2c1	/	-22.3%	?	/	-35.0	10.8%[46.1 µM]
CCCCNC(=O)c1cc(-c2ccc(OC)cc2)nc2n[nH]c(-c3cccc([N+](=O)[O-])c3)c12	/	-20.9%	/	/	?	-8.0%[46.1 µM]
Cc1cccc(-c2nc(CN3CCCC(C(=O)NC4CCCC4)C3)c(C)o2)c1 (stereo unspecified)	?	-18.4%	14.6µM*	2.7%	29.4	7.5%
Cc1ccccc1OCc1nnc(SCC(=O)Nc2ccc3nc(SCC(=O)Nc4ccccc4)sc3c2)n1C	1.12µM*	0.0%	?	-3.2%	-20.3	?
Cc1ccc2occ(/C=N/NC(=O)[C@@H](N)Cc3ccccc3)c(=O)c2c1	-11.7%	-11.1%	6.0%[46.1 µM]	-12.7%	-84.0*	1.2%
CC1CC2(C)Oc3ccccc3C3OCC1(COC(=O)Nc1ccccc1)C(C)C32 (stereo unspecified)	/	/	/	-5.6%	/	/
CCOc1ccccc1NC(=S)Nc1ncccc1C	6.31µM*	4.6%	?	-5.3%	-61.1*	?
CCC(C(=O)Nc1cc(Cl)ccc1OC)c1ccccc1 (stereo unspecified)	?	-11.0%	-22.2%	-7.6%	?	-16.0%
COc1ccc(CC2=C(O)c3ccccc3C(=O)C2=O)cc1	4.3%	-5.5%	?	-20.4%	-31.0	-9.6%[46.1 µM]
CC(=O)N1CCc2c(sc(NC(=O)C3CC3)c2-c2nc3ccccc3s2)C1	12.6µM*	25.1µM*	-0.4%	-28.6%	12.2	/
COc1ccccc1C(CCNCc1ccccc1)c1ccc(OC(C)C)cc1 (stereo unspecified)	?	?	/	4.8%	-101.5*	/
Cc1cccc(N2CCN(Cc3cc(=O)oc4cc(C)ccc34)CC2C)c1 (stereo unspecified)	/	-23.5%	10.2%[46.1 µM]	/	-65.6*	10.4%[46.1 µM]
Cc1ccc(/C=N/NC(=O)Cc2cccs2)o1	15.1%	5.0%	11.9%	-6.3%	-74.3*	8.5%
Cc1cccnc1NC(=S)Nc1ncccc1C	-1.1%	23.8%	?	?	9.9	?
Cc1ccc(C[n+]2cccc(-c3ccccc3)c2)c(C)c1	?	?	?	-2.8%	-95.7*	?
Cc1nnc(SCC(=O)N2CCCC(C(=O)c3ccc(Cl)cc3)C2)o1 (stereo unspecified)	0.9%	-12.1%	-19.0%[46.1 µM]	10.5%	36.3	35.8%
CCOC(=O)[C@]12Cc3cc4ccccc4cc3[C@H]1N(Cc1ccccc1)C(=O)c1ccccc12	/	?	/	/	-96.8*	/
SMILES	HCV inh	FMDV inh	MARV entry inh	FBPA Giardia inh	HCMV antiviral	Lassa entry inh
CCCCn1c(=O)c2oc3ccccc3c2n(CC(=O)Nc2cccc(Cl)c2C)c1=O	/	-5.2%	/	/	-24.8	-3.5%[46.1 µM]
N#Cc1c(-c2ccc(C(F)(F)F)cc2)cc(-c2ccccc2)[nH]c1=S	2.7%	-22.0%	?	5.5%	-60.3*	3.9%
COc1ccc(CNCCC(c2ccc(OC(C)C)cc2)c2ccccc2OC)cc1 (stereo unspecified)	?	-30.3%	/	-4.9%	-98.6*	/
Cc1ccc2c(CN3CCC(C)CC3)cc(=O)oc2c1	?	62.9%	-17.5%	4.0%	112.9	?
O=C(N/N=C/c1cc2c(cc1Br)OCO2)c1c[nH]c2ccccc12	22.4µM*	0.0%	/	1.6%	-18.7	/
O=C(COc1ccccc1)N1CCN(c2ncccn2)CC1	20.0%	-10.9%	14.2%[46.1 µM]	7.5%	-26.2	14.6%
Cc1ccc(NC(=O)N2CCC(n3c(C)nc4cccnc43)CC2)c(Cl)c1	/	-15.2%	/	/	0.9	-11.5%[46.1 µM]
Nc1cc([N+](=O)[O-])cc2oc(-c3ccccc3)cc12	10µM*	55.0%	/	-0.7%	90.3	/
CCOC(=O)[C@]12Cc3ccsc3[C@H]1N(Cc1ccccc1)C(=O)c1ccccc12	?	?	/	/	1.7	/
CCNC(=O)C1CCCN(Cc2ccc(OCc3ccccc3)cc2)CC1 (stereo unspecified)	/	5.6%	/	/	-64.0*	/
CCOC(=O)c1c(C)[nH]c(C(=O)OC/C(O)=C(\C#N)c2nc3ccccc3[nH]2)c1C	?	-5.7%	-24.1%	-9.7%	/	-15.4%
CCOC(=O)N1CCC(NC(=O)CSCc2nc(-c3ccc(C)cc3)oc2C)CC1	?	?	/	/	-63.2*	/
CCOC(=O)[C@]12Cc3cc(Cl)ccc3[C@H]1N(Cc1ccccc1)C(=O)c1cc(OC)ccc12	/	8.91µM*	/	/	-106.3*	/
O=C(c1csnn1)N1CCC2(CCCN(C(c3ccccc3)c3ccccc3)C2)CC1	/	?	/	-2.4%	/	/
CCOc1ccccc1NC(=O)Nc1nnc(N2CCCC(C)C2)s1 (stereo unspecified)	/	-13.5%	5.8%[46.1 µM]	/	8.9	16.2%[46.1 µM]
CC(C)OC(=O)c1ccc(N2CCN(c3ccc(F)cc3)CC2)nc1	?	?	/	6.7%	?	/
COc1ccc(N2CC(NC(=O)c3cccs3)CC2=O)cc1OC (stereo unspecified)	/	-4.2%	/	/	9.5	12.0%[46.1 µM]
COc1ccc2cc(C(=O)C3CCCN(C(=O)CSc4nnc(C)o4)C3)ccc2c1 (stereo unspecified)	?	-23.3%	?	1.5%	-65.7*	-22.9%[46.1 µM]
Cn1nc(-c2ccc(OCC(N)=O)cc2)c2ccccc2c1=O	15.4%	12.0%	?	1.1%	79.4	9.7%
O=C(Nc1ccc(F)cc1F)NC1CCN(Cc2c(F)cccc2Cl)CC1	-0.6%	?	?	2.3%	-68.3*	?
CCOc1ccc(/C=C2\CCC(C3CCCC3)C2=O)cc1 (stereo unspecified)	2.8%	-2.2%	?	1.4%	35.3	1.4%[46.1 µM]
O=C(CSc1nnc(-c2c[nH]c3ccccc23)o1)N1CCCCC1	10.9%	/	?	-3.4%	5.3	-15.4%
Cc1ccsc1C(=O)C1CCCN(Cc2cnc(N3CCOCC3)s2)C1 (stereo unspecified)	?	25.1µM*	?	-11.4%	-33.5	?
CCOP(=O)(OCC)c1cccc(O)c1	19.5%	-12.7%	15.9%[46.1 µM]	5.8%	-65.0*	22.8%
